From PubChem
PKA-R1A act – activators of PKA-R1A complex; P00514+P68181; PKA-R1A dissociation, Cy5-IP20 fluorescence polarization; scaled: DMSO 0%, 113 µM cGMP 100%; activation, % at 11.4 µM; 340,000 compounds, 0.083% hits; AID 504707;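 active = percent activation above the mean of all tested compounds plus 3 SD, cut at about 19% in these data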;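 note: higher means more PKAc released from R1A so a rise in polarization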
PAFAH2 inh – inhibitors of human PAFAH2 | Q99487 | recombinant PAFAH2, FP-rhodamine activity probe, fluorescence polarization | inhibition, % at 3.39 µM | 340,000 compounds, 0.99% hits;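 active = inhibition above the mean over all tested compounds plus 3 SD, cut at about 30% in these data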;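 note: inhibitors block probe labeling of enzyme so polarization drops; 0% = enzyme with DMSO and 100% = wells lacking PAFAH2 protein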
PAFAH1B3 FP inh – blocks human PAF acetylhydrolase 1B catalytic subunit 3; 340,000 compounds, 0.28% hits; Q15102; recombinant PAFAH1B3, FP-rhodamine probe, fluorescence polarization; inhibition, % at 3.39 µM;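 active = inhibition above the screen-wide average of all tested compounds plus 3 SD, cut at about 25% in these data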;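 note: 0% = enzyme with DMSO only and 100% = wells lacking PAFAH1B3 protein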
PAFAH1B2 inh – PAFAH1B2 (human) inhibition; 340,000 compounds, 1.2% hits; AID 492953; recombinant PAFAH1B2, FP-rhodamine activity probe, fluorescence polarization; inhibition, % at 3.39 µM; P68402;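 active = inhibition above the mean of all tested compounds plus 3 SD, cut at about 24% in these data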;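 note: 0% = enzyme with DMSO and 100% = wells lacking PAFAH1B2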
PKA-R2B act – PKA-R2B complex activation. PKA-R2B holoenzyme dissociation, Cy5-IP20 fluorescence polarization; R2B truncated from residue 108, S112A mutant; 0% DMSO only, 100% 113 µM cGMP. activation, % at 11.4 µM. 340,000 compounds, 0.079% hits;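 active = activation above a cutoff set at the mean over all compounds plus 3 SD, cut at about 18% in these data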;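 note: higher means more holoenzyme dissociation and a rise in polarization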
Target sequence (P31323 whole entry, looked up, other chains not shown, the tested form may be a part): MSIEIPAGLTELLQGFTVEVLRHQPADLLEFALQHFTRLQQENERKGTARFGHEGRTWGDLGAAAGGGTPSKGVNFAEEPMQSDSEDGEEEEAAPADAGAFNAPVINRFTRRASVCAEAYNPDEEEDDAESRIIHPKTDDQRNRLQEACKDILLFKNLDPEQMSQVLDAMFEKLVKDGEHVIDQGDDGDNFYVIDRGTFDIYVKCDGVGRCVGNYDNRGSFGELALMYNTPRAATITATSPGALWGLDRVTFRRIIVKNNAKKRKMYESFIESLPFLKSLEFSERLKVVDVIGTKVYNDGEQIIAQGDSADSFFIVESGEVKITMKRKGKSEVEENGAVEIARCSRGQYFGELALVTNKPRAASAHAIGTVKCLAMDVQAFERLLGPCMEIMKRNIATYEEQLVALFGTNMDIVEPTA
pPAFAH FP inh – inhibitors of human plasma PAF acetylhydrolase (pPAFAH). inhibition, % at 3.39 µM. 330,000 compounds, 1.5% hits. AID 463082. recombinant pPAFAH, FP-rhodamine probe fluorescence polarization;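 active = inhibition above the mean inhibition across the screen plus 3 SD, cut at about 25% in these data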;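 note: inhibitors block binding of the rhodamine activity-based probe so polarization drops; 0% = enzyme with DMSO and 100% = wells lacking pPAFAH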
PAFAH1B3 confirm – confirmation of human PAFAH1B3 inhibitors | recombinant PAFAH1B3, FP-Rh activity-based probe, fluorescence polarization | inhibition, % at 3.39 µM | 390 compounds, 30% hits | AID 493032 | shares compounds with PAFAH1B3 FP inh;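 active = average inhibition over triplicate runs above the hit cutoff set in the earlier primary screen, cut at about 25% in these data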;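 note: 0% = enzyme with DMSO and 100% = wells lacking PAFAH1B3 protein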
The depositor's hits bear a star; / = no result given; ! = not confirmed by another sample. This is a sample that favours compounds with a hit; in the whole collection about 2.6% have one here.

SMILES	PKA-R1A act	PAFAH2 inh	PAFAH1B3 FP inh	PAFAH1B2 inh	PKA-R2B act	pPAFAH FP inh	PAFAH1B3 confirm
COc1ccc2c3c(cccc13)N(C)N=C2C	-1	16	27*	13	1	23	25
Cc1cc(OC(=O)c2cc(C(F)(F)F)cc(C(F)(F)F)c2)c([N+](=O)[O-])c(=O)[nH]1	-17	6	15	-2	9	1	/
O=C(O)c1ccc(/C=N\Nc2ccc(S(=O)(=O)N3CCOCC3)cc2[N+](=O)[O-])cc1	-12	6	8	0	6	-3	/
Cc1cccc(Cn2nnc3c2C(=O)c2ccccc2C3=O)c1	-4	7	30*	10	2	1	9
Cc1cc(C)n(CCCN2CCC(C(=O)Nc3cccc(-c4cccc(F)c4)c3)CC2)n1	-11	0	4	-1	-5	2	/
O=C(CSCc1ccc(F)cc1)N1CCOCC1	7	-3	0	-2	11	0	/
C[n+]1c2cc(N)ccc2cc2ccc(N)cc21	5	18	33*	13	4	/	28*!
C/C(=N\NC(=O)c1cc(-c2cccc([N+](=O)[O-])c2)n[nH]1)c1ccccc1O	-4	-5	26*	6	0	19	14
CC(=O)N1CCn2c3c(c(=O)c4cc(C)ccc42)CCC31 (configuration not stated)	-6	-2	41*	10	-1	13	16
CCCC[n+]1ccn(C2=C([O-])c3ccccc3C(=O)/C2=N\S(=O)(=O)c2ccccc2)c1	18	10	36*	13	-10	-4	26*
Fc1ccc2nc(Nc3nc4cc5c(cc4s3)OCO5)sc2c1	5	-32	43*	23	-3	24	44*
CCCCn1c(N)c(N(CCC(C)C)C(=O)COC(=O)c2ccc([N+](=O)[O-])s2)c(=O)[nH]c1=O	-1	25	30*	13	-1	2	22
COCC(C)OC(=O)c1c(N)n(CC(C)C)c2nc3ccccc3nc12 (configuration not stated)	-4	-13	35*	0	6	1	5
CC(NC(=O)C1CC=CCC1C(=O)O)C1CC2CCC1C2 (configuration not stated)	-15	2	0	22	0	1	/
O=C(Nc1ccc(O)cc1)C1CC=CCC1 (configuration not stated)	11	26	27*	13	9	17	12
Cc1ccc(-c2[nH]c3cc(C(N)=O)ccc3c(=O)c2O)cc1	0	-20	29*	11	-10	24	23
CC(=O)c1ccc(NC(=O)CNC2CCCCC2)cc1	5	22	30*	16	-8	-11	6
COc1ccc2c(c1)CC=C1C2CCC2(C)C(=O)C(=NO)CC12 (configuration not stated)	-7	15	33*	19	-2	/	29*
Cc1ccc(C)c(NC(=S)NC(C)C(c2cccs2)N2CCOCC2)c1 (configuration not stated)	7	3	-6	7	-3	-7	/
CCC(NC(=O)c1cncc(Br)c1)c1ccccc1 (configuration not stated)	-4	3	13	11	-10	2	/
CSCCC(NS(=O)(=O)c1ccc(Cl)cc1)C(=O)OCC(=O)N(C(C)C)C(C)C (configuration not stated)	-14	7	-4	5	-12	6	/
CCNC(=O)C(=O)N/N=C/c1cc([N+](=O)[O-])ccc1O	6	-2	4	4	7	4	/
CCCCOc1ccc2c(c1)C(=O)c1cc(O)ccc1-2	-6	11	16	12	-4	11	/
CCC(=O)Oc1ccc(C/C(=N\O)c2ccc(O)cc2O)o1	0	18	27*	16	6	20	38*
Cc1cc(C)cc(NS(=O)(=O)c2ccc3[nH]cc(C(=O)N4CCc5ccccc54)c(=O)c3c2)c1	-4	-5	-6	-5	6	21	/
COc1ccc(NC(=O)CN2CCN(S(=O)(=O)c3ccc(Br)cc3)CC2)c(OC)c1	3	-2	0	20	-1	3	/
CC(C)(C)NCC(O)COc1cccc2c1C[C@H](O)[C@H](O)C2 (some centres not stated)	-11	-4	33*	-7	-2	1	9
